Assay outcomes (PubChem BioAssay)
ST2 IL33 inh: inhibitors of human ST2 (IL1RL1) binding to IL-33, primary screen, biochemical, AlphaLISA; Interleukin-1 receptor-like 1 (Homo sapiens), Q01638; AlphaLISA ST2-Fc/biotin-IL-33 interaction, 1 h; inhibition, % for hits at 17 µM; 2.3% of 78,000 active; AID 1259354, 2018; in the data active = inhibition above about 30%
Target sequence (Q01638 whole entry, looked up): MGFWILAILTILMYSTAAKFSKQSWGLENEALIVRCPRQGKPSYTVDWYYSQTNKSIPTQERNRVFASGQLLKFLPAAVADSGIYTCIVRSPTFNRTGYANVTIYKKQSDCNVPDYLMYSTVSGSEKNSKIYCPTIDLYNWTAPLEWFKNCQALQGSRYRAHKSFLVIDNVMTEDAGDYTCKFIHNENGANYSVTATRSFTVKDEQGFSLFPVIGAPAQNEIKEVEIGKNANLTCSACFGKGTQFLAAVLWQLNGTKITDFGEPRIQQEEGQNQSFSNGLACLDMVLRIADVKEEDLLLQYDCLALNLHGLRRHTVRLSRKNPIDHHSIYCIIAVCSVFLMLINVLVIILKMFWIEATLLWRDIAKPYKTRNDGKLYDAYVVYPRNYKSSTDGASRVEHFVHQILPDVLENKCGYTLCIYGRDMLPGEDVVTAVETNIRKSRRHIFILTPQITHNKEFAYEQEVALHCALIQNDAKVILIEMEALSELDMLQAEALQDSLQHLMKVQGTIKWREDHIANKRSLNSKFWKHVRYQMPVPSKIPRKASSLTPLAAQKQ
Of the large screens only hits and unclear results are named; the others gave an inactive call. This is one part of a sample in which hits are shown more often than they occur.

O=[N+]([O-])c1ccc(C2Nc3c(cccc3[N+](=O)[O-])C3C=CCC32)cc1 (configuration not stated)	ST2 IL33 inh 45%
O=S(=O)(c1ccc([C@@H]2Nc3ccc(Br)cc3[C@@H]3C=CC[C@@H]32)cc1)N1CCOCC1	none
COc1cccc(NC(=O)N[C@H]2CCN3C(=O)[C@@H](Cc4ccccc4)NC(=O)[C@H]23)c1	none
COc1ccc(S(=O)(=O)NC2CCCCCCC2)cc1OC	none
O=C(c1ccc(-c2ccccc2)cc1)C1CCCN(C(=O)CCc2ccncc2)C1 (configuration not stated)	none
O[C@@H]1C[C@H]2CN(Cc3cnc(-c4cccc5ccccc45)nc3)C[C@H]2C[C@@H]1O	none
CC1CCCC(NC(=O)CN2CCN(Cc3ccc(F)cc3Cl)C2=O)C1C (configuration not stated)	none
N#CC1=C(N)OC2=C(C(=O)CC(c3ccccc3)C2)C1c1ccc(F)cc1F (configuration not stated)	none
COc1ccc(-c2csc(=Nc3ccccc3)n2CCO)cc1	ST2 IL33 inh 38%
COc1ccc(OCC(O)CN2CCN(c3ccccc3F)CC2)c(C(C)(C)C)c1 (configuration not stated)	none
CCOc1ccc(-c2nc3s/c(=C\c4ccc(OC)cc4OC)c(=O)n3n2)cc1	none
Cc1cc(C)c(NC(=O)c2ccco2)c(Cl)c1	none
Cc1[nH]n(-c2ccccc2)c(=O)c1C=Nc1c(C)[nH]n(-c2ccccc2)c1=O	none
Cn1c2c(c3cc(C4CCCCC4)ccc31)CCC2=O	none
Cc1c(C)n(CC(O)CN2CCOCC2)c2ccccc12 (configuration not stated)	none
O=C(O)C12C[C@@H]3C[C@@H](CC(O)(C3)C1)C2	none
CC1=C(C(=O)Nc2cccnc2)C(c2ccc(Cl)cc2)n2ncnc2N1 (configuration not stated)	none
CCNc1nc2ccccn2c(=O)c1/C=C1\SC(=O)N(CC)C1=O	ST2 IL33 inh 30%
Nc1ccc(-c2cc(-c3ccccc3)nc(-c3ccc(N)cc3)n2)cc1	none
Cn1c2c(c3cc([N+](=O)[O-])ccc31)CCCC2=O	none
O=C(CSc1nc2c(sc3ccccc32)c(=O)n1CCO)NCc1ccccc1	none
CCN(CC)C(=O)c1ccc([N+](=O)[O-])o1	none
COc1ccccc1N1CCN(Cc2cc(OC)c(O)c(OC)c2)CC1	none
CC1=C[C@@H](CNC(=O)c2ccc(C#N)cc2)[C@H](C(C)C)C[C@H]1CC(=O)Nc1ccccn1	ST2 IL33 inh 81%
CC1CCN(c2ncnc3ccccc23)CC1	none
COc1ccc(-c2cnn(-c3ccccc3)c2N)cc1OC	none
CCC(C)c1ccc(OCCCCN2CCN(C)CC2)cc1 (configuration not stated)	ST2 IL33 inh 39%
Cc1ccc(-c2cc(=O)c(=O)[nH][nH]2)cc1	none
O=[N+]([O-])c1cccnc1NCc1ccccc1	ST2 IL33 inh 39%
CC(C)CN1C(=O)N(CCc2ccccc2)C2(CCN(Cc3cc(F)ccc3F)CC2)C1=O	none
O=C(NCC(F)(F)C(F)F)c1cccnc1	none
COc1ccc(C2(CNC(=O)c3ccc([N+](=O)[O-])cc3)CCCC2)cc1	none
COc1cc(-c2[nH]nc3c2C(c2ccccc2Cl)C(C#N)=C(N)O3)cc(OC)c1OC (configuration not stated)	none
O=C(c1cc(-c2ccc(Cl)c(Cl)c2)nc2ccccc12)N1CCOCC1	none
Cc1cccc(/C=C2\N=C(c3ccccc3[N+](=O)[O-])OC2=O)c1	none
COCc1cn(CC2CCN(C(=O)Nc3cccc(OC)c3)CC2)nn1	none
Cc1nnc(Nc2ccc(C(C)C)cc2)[nH]c1=O	none
C=CCn1c(O)c(C2=c3cc(Br)ccc3=NC2=O)c2ccccc21	ST2 IL33 inh 37%
CCn1c(C2CCNCC2)nn(CC2CN(Cc3ccccc3)CCO2)c1=O (configuration not stated)	none
COc1ccc(OC)c(NC(=O)CCC(=O)O)c1	none
CCc1cn[nH]c1C1CCN(C(=O)c2cc(C)nc3c2cnn3C(C)C)CC1	none
COc1ccc(S(=O)(=O)N2CCN(c3nc(C)cc(Nc4ccccc4)n3)CC2)cc1C	ST2 IL33 inh 34%
c1csc(CN2CCSCC2)c1	none
CCn1cc(C(=O)N2CCCC2)c(=O)c2cc(S(=O)(=O)N(C)C3CCCCC3)ccc21	none
COc1ccc2c(c1)C1OCCC1C1N2C(=O)C2C(C(=O)O)C3C=CC21O3 (configuration not stated)	none
Cc1nn(-c2ccccc2)c(C)c1Sc1ccc([N+](=O)[O-])cc1	none
O=C(c1cccc(F)c1)N1CCN(c2ccc([N+](=O)[O-])c(NCc3ccccc3)c2)CC1	ST2 IL33 inh 36%
O=C1CCCN2N=C(SCC(=O)N3CCCCCC3)SC2=N1	none
CC1=C[C@@H](CNS(=O)(=O)c2cccc(C#N)c2)[C@H](C(C)C)C[C@H]1CC(=O)Nc1ccccn1	none
Cc1nc2cc(NC(=O)c3ccc(S(=O)(=O)N(C)C)cc3)ccc2s1	none
Cn1cc(CC(=O)NCc2ccco2)c2ccccc21	none
COc1ccc(/C=C/C(=O)NCCN2Cc3ccccc3OC(c3ccsc3)C2)cc1OC (configuration not stated)	none
Cc1cc(C)n(-c2nc(-c3ccccc3)cc(-c3ccccc3O)n2)n1	none
CC1=CC(C)C(COC(=O)CN2CCCC2)C(C)C1 (configuration not stated)	none
COc1ccccc1N1C(=O)CC(N2CCN(c3ccc(F)cc3)CC2)C1=O (configuration not stated)	none
N#Cc1ccc(-c2ccccc2)nc1SCC(=O)c1ccc(O)c(O)c1	none
O=[N+]([O-])c1ccc(N2CCN(c3ccccc3)CC2)c2ncccc12	ST2 IL33 inh 32%
N#C/C(=C\Nc1ccc(F)cc1)c1nc(-c2cc3cc(Br)ccc3oc2=O)cs1	none
CCN(C(=O)c1ccc(-c2ccccc2)cc1)c1ccccc1	none
COc1ccccc1Oc1ncccc1CNCc1ccc2c(c1)CCO2	none
COc1ccc(CC(=O)N2N=C(c3ccc(Br)cc3)CC2(O)C(F)(F)F)cc1 (configuration not stated)	none
O=C1N=c2ccc(Cl)cc2=C1c1sc(Nc2ccc(Cl)cc2)nc1O	ST2 IL33 inh 44%
COc1cc(OC)c(OC)cc1CN1CCN(c2ccc(F)cc2)CC1	none
Cc1ccc(S(=O)(=O)NC(=O)c2cccc([N+](=O)[O-])c2)cc1	none
Clc1ccc(-c2ncnn2-c2ccccc2Cl)cc1	none
CN1CCC(N2C[C@H](O)C[C@H]2c2nc(Cc3ccc(F)cc3Cl)no2)CC1	ST2 IL33 inh 31%
COc1ccc2c(C)c(C(=O)NCCn3c(C)cc(C)nc3=O)oc2c1	none
Cc1ccc(NC(=O)CN2CCN(Cc3cccc(Cl)c3)S2(=O)=O)cc1	none
COc1cc(NC(=O)c2ccc(-c3ccccc3)cc2)c(OC)cc1Cl	none
CC1CC(N(C(=O)c2ccc3c(c2)OCO3)c2ccccc2)c2ccccc2N1 (configuration not stated)	none
O=c1oc(-c2ccccc2Cl)nc2sc3c(c12)CCC3	ST2 IL33 inh 45.0%
O=C(c1ccccc1Cl)N(c1ccc(F)cc1)C1C=CS(=O)(=O)C1 (configuration not stated)	none
CNC(=O)C(C)N(C)Cc1nnc(CC2CCNCC2)n1-c1ccccc1 (configuration not stated)	ST2 IL33 inh 30.0%
CC(=O)Nc1cccc(-c2cccc(-n3cnnc3)c2)c1	none
Cc1nnsc1CN(C)C(=O)CCC(=O)NC1CCCC1	ST2 IL33 inh 97%
CCOC(=O)C1=C(C)NC2=C(C(=O)C(C(=O)OC)C(C)C2)C1c1ccc(Br)cc1 (configuration not stated)	none
COc1ccc(N=Cc2c(O)cc(C)c(Cl)c2C)cc1	ST2 IL33 inh 43%
COc1cc([N+](=O)[O-])cc(C=Nc2cccc(-c3nc4c(C)cccc4o3)c2)c1O	none
CCCOc1ccc(C(=O)Nc2ccc(N3CCCC3)cc2)cc1	none
CCOc1ccc(/C=C2\N=C(c3cccc(F)c3)OC2=O)cc1OC	none
COCCCNC(=O)c1cc2c(=O)n3ccccc3nc2n(C(C)C)c1=N	none
